Results filed as inconclusive are left out. Calls of active or inactive are those of the source. Unless noted, the call rests on the fitted dose curve; in most records, active means well fitted curve in the direction sought with a large enough effect in the repeat runs; inconclusive means weak or mixed curves; inactive means no such curve, though single readings can be large; an effect the other way counts as inactive or inconclusive.
What was measured:
[1] = A CellTox Green Cytotoxicity Assay to monitor cytotoxicity in HepG2 cells - 8 hour (AID 1224890); further: nearly all actives have a fitted effect of over 45% in size
Method in brief: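 HepG2 cells were seeded together with the CellTox Green dye at 600 cells/well, left 5 h at 37 C/5% CO2, then given compounds in DMSO. Fluorescence from dye bound to dead-cell DNA was read repeatedly over 40 h of treatment at 37 C.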

[2] = qHTS assay to identify small molecule antagonists of the estrogen receptor alpha (ER-alpha) signaling pathway using the BG1 cell line in the presence of 0.1 nM 17-beta-estradiol - cell viability counter screen (AID 1259241); further: nearly all actives have a fitted effect of over 40% in size
Method in brief: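 Following 5 days in phenol red-free medium with charcoal-stripped serum, VM7Luc4E2 cells received test compounds alongside 0.1 nM 17beta-estradiol (final) at 37C for 22 hr. Live cells were then quantified via protease-substrate fluorescence.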

[3] = qHTS assay to identify small molecule antagonists of the androgen receptor (AR) signaling pathway using the MDA cell line in the presence of 0.5 nM R1881 - cell viability counter screen (AID 1259242); further: nearly all actives have a fitted effect of over 45% in size
Method in brief: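 MDA-kb2 cells (human breast carcinoma, stably carrying MMTV-luciferase reporter) were exposed to compounds with 0.5 nM R1881 (final) for 16 hr at 37C, 0% CO2; viability then read as live-cell protease fluorescence (CellTiter-Fluor, 30 min) in the same wells.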

[4] = qHTS assay to identify small molecule HDAC inhibitors (AID 1259364); further: top concentration of the series differs between compounds; nearly all actives have a fitted effect of over 45% in size
Method in brief: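 Wild-type HCT-116 cells were plated overnight, exposed to compounds for 2 h at 37 °C, then given HDAC-Glo class I/II luminogenic reagent for 30 min at room temperature before luminescence was read.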

[5] = qHTS assay to identify small molecule HDAC inhibitors - cell viability counter screen (AID 1259365); further: series mostly up to about 92 µM; nearly all actives have a fitted effect of over 50% in size
Method in brief: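 HCT-116 wild-type, overnight attachment; 2hr drug exposure, 37C; CellTiter-Glo luminescent ATP readout after 30min RT.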

[6] = qHTS assay to identify small molecule agonists of the sonic hedgehog signaling (Shh) pathway (AID 1259368; calls by dose curve; further: series mostly up to about 92 µM; nearly all actives have a fitted effect of over 15% in size)
Method in brief: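 NIH/3T3-derived 3T3Gli1-Luc cells carrying a stably integrated Gli1 response element–firefly luciferase reporter were plated, left 4 hr at 37 C, then given compounds in DMSO for 24 hr. Luminescence was read 30 min after adding luciferase reagent.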

[7] = qHTS assay to identify small molecule antagonists of the sonic hedgehog signaling (Shh) pathway (AID 1259369; calls by dose curve; further: nearly all actives have a fitted effect of over 45% in size; further: potency means the concentration at half of the fitted maximal effect)
Method in brief: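 NIH/3T3-derived 3T3Gli1-Luc cells with stably integrated Gli1-Luc reporter were preincubated 4hr at 37 C, then given compounds in DMSO plus Shh conditioned medium and incubated 24hr. Firefly luciferase luminescence read after 30min reagent at room temperature.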

[8] = molecular target: Estrogen receptor beta (Homo sapiens) (UniProt Q92731); experiment: qHTS assay to identify small molecule agonists of the estrogen receptor beta (ER-beta) signaling pathway (AID 1259377; active means well fitted activation curve with a large enough effect in the signal ratio in the repeat runs, not every such curve was filed as active; the % refers to the signal ratio)
Estrogen receptor beta (Homo sapiens), sequence (Q92731 whole entry, looked up): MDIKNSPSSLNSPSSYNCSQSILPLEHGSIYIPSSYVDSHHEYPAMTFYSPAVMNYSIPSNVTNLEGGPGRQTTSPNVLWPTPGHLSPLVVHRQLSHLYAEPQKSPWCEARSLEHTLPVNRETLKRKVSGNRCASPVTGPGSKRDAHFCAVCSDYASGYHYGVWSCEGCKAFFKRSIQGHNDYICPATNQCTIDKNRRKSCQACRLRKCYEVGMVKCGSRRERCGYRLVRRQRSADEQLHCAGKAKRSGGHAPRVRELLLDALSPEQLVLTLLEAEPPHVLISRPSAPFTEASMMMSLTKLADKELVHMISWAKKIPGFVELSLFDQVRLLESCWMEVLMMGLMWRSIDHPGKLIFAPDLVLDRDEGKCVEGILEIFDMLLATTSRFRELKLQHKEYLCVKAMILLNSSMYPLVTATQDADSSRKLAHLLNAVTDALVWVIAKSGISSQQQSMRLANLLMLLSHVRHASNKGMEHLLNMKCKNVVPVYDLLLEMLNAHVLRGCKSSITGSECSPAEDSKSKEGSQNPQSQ
Method in brief: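 qHTS in ER-beta-UAS-bla HEK293T cells: 6 hr settling, then 16 hr compound at 37C, then LiveBLAzer substrate 2 h at RT before fluorescence reading.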

[9] = molecular target: Estrogen receptor beta (Homo sapiens) (UniProt Q92731); experiment: qHTS assay to identify small molecule antagonists of the estrogen receptor beta (ER-beta) signaling pathway (AID 1259378; active means well fitted inhibition curve with a large enough effect in the signal ratio in the repeat runs, not every such curve was filed as active; the % refers to the signal ratio; further: potency means the concentration at half of the fitted maximal effect)
Method in brief: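 ER-beta-UAS-bla HEK293T (GripTite) cells in 2% charcoal-stripped FBS medium were preincubated 6 hr at 37C, dosed with compound, then stimulated with 1 nM E2 (final) for 16 hr; beta-lactamase reporter read by B/G FRET fluorescence after 2 hr substrate loading.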

[10] = qHTS assay to identify small molecule agonists of the androgen receptor (AR) signaling pathway in the presence of an antagonist - cell viability counter screen (AID 1259379); further: nearly all actives have a fitted effect of over 25% in size; further: potency means the concentration at half of the fitted maximal effect; on activity change, negative = cytotoxicity: series mostly up to about 92 µM
Method in brief: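 MDA-kb2 human breast carcinoma cells (stable MMTV-luciferase, AR/GR responsive) were seeded 3,000 cells/well, pre-incubated 5 hr at 37C without CO2, then given 3.0uM nilutamide and compounds at 15 concentrations for 16 hr. Viability was read by CellTiter-Fluor fluorescence.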

[11] = qHTS assay to identify small molecule agonists of the estrogen receptor beta (ER-beta) signaling pathway - cell viability counter screen (AID 1259380); further: nearly all actives have a fitted effect of over 30% in size; further: potency means the concentration at half of the fitted maximal effect
Method in brief: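 ER-beta-UAS-bla HEK293T cells in medium with 2% charcoal-stripped FBS were preincubated 6 hr at 37C, dosed with compound in DMSO for 16 hr, then after the bla read, CellTiter-Glo was added for 30 min at room temperature; luminescence recorded.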

[12] = qHTS assay to identify small molecule antagonists of the estrogen receptor beta (ER-beta) signaling pathway - cell viability counter screen (AID 1259382); further: series mostly up to about 92 µM; nearly all actives have a fitted effect of over 55% in size
Method in brief: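 ER-beta-UAS-bla HEK293T cells (2,000/well, 2% charcoal-stripped FBS) were pre-incubated 6 hr at 37C, then given compound plus 1nM final 17-beta-estradiol for 16 hr. Viability was read in the same wells by CellTiter-Glo luminescence after 30 min at room temperature.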

[13] = molecular target: Estrogen receptor (Homo sapiens) (UniProt P03372); experiment: qHTS assay to identify small molecule agonists of the estrogen receptor alpha (ER-alpha) signaling pathway in the presence of an antagonist (AID 1259383; calls by dose curve; further: top concentration of the series differs between compounds; nearly all actives have a fitted effect of over 15% in size)
Estrogen receptor (Homo sapiens), sequence (P03372 whole entry, looked up): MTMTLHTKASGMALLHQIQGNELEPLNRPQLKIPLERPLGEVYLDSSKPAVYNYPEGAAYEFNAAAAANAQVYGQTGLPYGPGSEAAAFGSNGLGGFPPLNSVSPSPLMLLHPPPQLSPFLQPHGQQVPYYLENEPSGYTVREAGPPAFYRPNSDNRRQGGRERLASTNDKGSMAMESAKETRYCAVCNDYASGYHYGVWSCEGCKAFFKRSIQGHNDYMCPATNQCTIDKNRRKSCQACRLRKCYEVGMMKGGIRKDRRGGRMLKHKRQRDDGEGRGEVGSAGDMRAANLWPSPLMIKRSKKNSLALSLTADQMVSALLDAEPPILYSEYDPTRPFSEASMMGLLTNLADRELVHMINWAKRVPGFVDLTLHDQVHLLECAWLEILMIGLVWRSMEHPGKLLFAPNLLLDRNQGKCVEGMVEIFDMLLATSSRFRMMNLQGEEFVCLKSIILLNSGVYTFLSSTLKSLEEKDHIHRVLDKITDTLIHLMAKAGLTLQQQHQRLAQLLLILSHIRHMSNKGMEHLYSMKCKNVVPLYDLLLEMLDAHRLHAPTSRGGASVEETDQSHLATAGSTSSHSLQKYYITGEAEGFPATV
Method in brief: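 VM7Luc4E2 cells (endogenous full-length ER-alpha, 4×ERE-luciferase) were precultured 5 days in phenol red-free medium with 10% charcoal-stripped FBS, given 10.0nM ICI-182,780 (final), then treated with compounds at 15 concentrations for 22hr at 37C; luminescence read with ONE-Glo.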

[14] = qHTS assay to identify small molecule agonists or antagonists of the thyroid stimulating hormone receptor (TSHR) signaling pathway - wild type cell line counter screen (AID 1259384; calls by dose curve)
Method in brief: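 Wild-type HEK293 cells were plated 18 h at 37 C/5% CO2, pin-dosed with compound plus Ro20-1724 medium, held 30 min at room temperature, then given cAMP-d2 and anti-cAMP-cryptate; fluorescence was read after 1 h. Fifteen concentrations, triplicate.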

[15] = qHTS assay to identify small molecule agonists of the sonic hedgehog signaling (Shh) pathway - cell viability counter screen (AID 1259366); further: nearly all actives have a fitted effect of over 50% in size
Method in brief: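 Compounds in DMSO were pin-transferred onto 3T3 Gli1-Luc cells that had settled 4hr; plates then stood 24hr at 37C and 5% CO2. One hour before the end, CellTiter-Fluor was added and fluorescence recorded.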

[16] = qHTS assay to identify small molecule antagonists of the sonic hedgehog signaling (Shh) pathway - cell viability counter screen (AID 1259367); further: nearly all actives have a fitted effect of over 55% in size
Method in brief: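 NIH/3T3-derived Gli1-Luc reporter cells (2,000 per well) rested 4 hr at 37 C, then received DMSO compounds plus conditioned medium. After 23 hr of treatment, CellTiter-Fluor was added for 1 hr at 37C and fluorescence read.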

[17] = molecular target: Androgen receptor (Homo sapiens) (UniProt P10275); experiment: qHTS assay to identify small molecule antagonists of the androgen receptor (AR) signaling pathway using the MDA cell line in the presence of 0.5 nM R1881 (AID 1259243); further: nearly all actives have a fitted effect of over 50% in size
Androgen receptor (Homo sapiens), sequence (P10275 whole entry, looked up): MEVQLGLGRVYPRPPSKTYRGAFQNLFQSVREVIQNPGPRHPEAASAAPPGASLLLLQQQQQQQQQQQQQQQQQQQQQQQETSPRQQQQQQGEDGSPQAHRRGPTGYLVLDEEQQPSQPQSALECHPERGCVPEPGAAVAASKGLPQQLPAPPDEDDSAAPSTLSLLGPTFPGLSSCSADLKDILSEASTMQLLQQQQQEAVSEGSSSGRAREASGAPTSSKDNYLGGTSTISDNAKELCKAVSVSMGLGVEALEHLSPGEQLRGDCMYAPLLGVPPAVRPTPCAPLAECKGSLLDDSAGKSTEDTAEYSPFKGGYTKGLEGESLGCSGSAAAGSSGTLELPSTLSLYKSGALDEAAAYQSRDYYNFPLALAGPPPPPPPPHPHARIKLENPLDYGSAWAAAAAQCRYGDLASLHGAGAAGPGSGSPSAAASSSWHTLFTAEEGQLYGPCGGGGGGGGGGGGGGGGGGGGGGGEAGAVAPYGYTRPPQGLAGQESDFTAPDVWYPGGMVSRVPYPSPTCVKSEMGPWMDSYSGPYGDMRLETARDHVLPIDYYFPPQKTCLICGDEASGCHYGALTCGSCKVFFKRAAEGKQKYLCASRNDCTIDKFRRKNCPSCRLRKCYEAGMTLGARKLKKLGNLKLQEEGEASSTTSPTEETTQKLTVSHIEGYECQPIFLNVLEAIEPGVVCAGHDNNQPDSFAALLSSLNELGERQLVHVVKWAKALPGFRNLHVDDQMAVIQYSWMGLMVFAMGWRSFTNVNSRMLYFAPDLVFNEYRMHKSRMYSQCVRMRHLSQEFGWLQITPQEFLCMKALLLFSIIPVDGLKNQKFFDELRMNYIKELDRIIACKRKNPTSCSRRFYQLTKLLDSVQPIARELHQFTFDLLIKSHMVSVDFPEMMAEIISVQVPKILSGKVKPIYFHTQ
Method in brief: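 MDA-kb2 human breast carcinoma cells carrying an MMTV-luciferase reporter (AR- and GR-responsive) were plated, rested 5 hr at 37C, dosed with compounds, then stimulated with 0.5 nM R1881 (final) for 16 hr; luminescence was read after ONE-Glo.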

[18] = molecular target: Androgen receptor (Homo sapiens) (UniProt P10275); experiment: qHTS assay to identify small molecule agonists of the androgen receptor (AR) signaling pathway in the presence of an antagonist (AID 1259381; calls by dose curve; further: nearly all actives have a fitted effect of over 15% in size)
Method in brief: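 MDA-kb2 human breast carcinoma cells carrying an MMTV-luciferase reporter (AR- and GR-responsive) were treated with compounds at 15 concentrations plus 3.0uM final nilutamide for 16hr at 37C without CO2; luminescence was read after ONE-Glo addition.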

[19] = molecular target: Estrogen receptor (Homo sapiens) (UniProt P03372); experiment: qHTS assay to identify small molecule antagonists of the estrogen receptor alpha (ER-alpha) signaling pathway using the BG1 cell line in the presence of 0.1 nM 17-beta-estradiol (AID 1259244); further: nearly all actives have a fitted effect of over 50% in size
Method in brief: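 VM7Luc4E2 cells (endogenous full-length ER-alpha, stable 4xERE-luciferase) were grown 5 days in phenol red-free medium with charcoal-stripped FBS, then exposed 22 h at 37C to compounds plus 0.1 nM (final) 17beta-estradiol; ONE-Glo luminescence read-out.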

[20] = qHTS assay to identify small molecule phospholipidosis (PLD) inducers (AID 1259344; active means well fitted curve in the direction sought with a large enough effect; an effect the other way counts as inactive or inconclusive)
Method in brief: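 HepG2 cells on collagen I, attached 4 h at 37 C, were co-treated with compound and LipidTOX Red dye for 24 h at 37 C, then fixed with paraformaldehyde plus Hoechst 33342 and imaged by high-content microscopy for phospholipid accumulation.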
On the % scale 0 is the no-effect control and ±100 the full control effect.

[Cl][Nd]([Cl])[Cl]
inactive: Potency [1] | Potency [2] | Potency [3] | Potency [4] | Potency [5] | Potency [6] | Potency [7] | Potency [8] | Potency [9] | Potency [10] | Potency [11] | Potency [12] | Potency [13] | Potency [14]

CNCc1ccc(NC(=O)c2c[nH]c3c2C(=O)CCC3)cc1
inactive: Potency [1] | Potency [2] | Potency [3] | Potency [4] | Potency [5] | Potency [15] | Potency [16] | Potency [6] | Potency [8] | Potency [9] | Potency [10] | Potency [12] | Potency [14]

CC(=O)C(C)=O
inactive: Potency [1] | Potency [2] | Potency [3] | Potency [5] | Potency [15] | Potency [16] | Potency [6] | Potency [7] | Potency [10] | Potency [11] | Potency [12] | Potency [14]

CC(C)(O)c1coc(S(=O)(=O)NC(=O)Nc2c3c(cc4c2CCC4)CCC3)c1
inactive: Potency [1] | Potency [2] | Potency [3] | Potency [4] | Potency [5] | Potency [15] | Potency [6] | Potency [8] | Potency [9] | Potency [10] | Potency [11] | Potency [12]
active: Potency [7] 54.5 µM

CCCCCCCC(=O)Oc1c(Br)cc(C#N)cc1Br
active: Potency [7] 27.2 µM
inactive: Potency [1] | Potency [2] | Potency [3] | Potency [4] | Potency [5] | Potency [15] | Potency [16] | Potency [6] | Potency [10] | Potency [13]

CCc1ccc(C)cc1
inactive: Potency [1] | Potency [2] | Potency [17] | Potency [4] | Potency [5] | Potency [15] | Potency [16] | Potency [6] | Potency [7] | Potency [8] | Potency [9] | Potency [10] | Potency [11] | Potency [18] | Potency [12]

CC1CCC(C(C)CS)CC1S (stereo not given)
inactive: Potency [1] | Potency [2] | Potency [17] | Potency [5] | Potency [15] | Potency [16] | Potency [6] | Potency [7] | Potency [8] | Potency [9] | Potency [10] | Potency [11] | Potency [18] | Potency [12]

CC/C=C\C/C=C\C/C=C\CCCCCCCC(=O)OCC
inactive: Potency [1] | Potency [2] | Potency [3] | Potency [4] | Potency [5] | Potency [15] | Potency [16] | Potency [6] | Potency [8] | Potency [10] | Potency [12] | Potency [14]

CC(C)(C(=O)c1cccnc1)c1cccnc1
inactive: Potency [1] | Potency [2] | Potency [3] | Potency [5] | Potency [15] | Potency [16] | Potency [6] | Potency [10] | Potency [11] | Potency [12] | Potency [13] | Potency [14]

CCCC(=O)OC(=O)CCC
inactive: Potency [1] | Potency [2] | Potency [3] | Potency [5] | Potency [15] | Potency [16] | Potency [6] | Potency [7] | Potency [8] | Potency [9] | Potency [10] | Potency [11] | Potency [12] | Potency [14]

CC(CO)(CO)C(=O)O
inactive: Potency [1] | Potency [2] | Potency [19] | Potency [4] | Potency [5] | Potency [15] | Potency [16] | Potency [6] | Potency [7] | Potency [8] | Potency [9] | Potency [10] | Potency [11] | Potency [12] | Potency [13]

C[C@@H]1[C@H](O)[C@@H](C)/C=C/C=C\C=C\C=C\C=C\C=C\C=C\[C@H](O[C@@H]2O[C@H](C)[C@@H](O)[C@H](N)[C@@H]2O)C[C@@H]2O[C@](O)(C[C@@H](O)C[C@@H](O)[C@H](O)CC[C@@H](O)C[C@@H](O)CC(=O)O[C@H]1C)C[C@H](O)[C@H]2C(=O)O (stereo in doubt)
active: Potency [10] 61.1 µM | Potency [11] 61.1 µM
inactive: Potency [1] | Potency [2] | Potency [19] | Potency [20] | Potency [4] | Potency [5] | Potency [6] | Potency [13] | Potency [14]

CCC(CO)(CO)[N+](=O)[O-]
inactive: Potency [1] | Potency [2] | Potency [19] | Potency [4] | Potency [5] | Potency [15] | Potency [16] | Potency [6] | Potency [7] | Potency [10] | Potency [11] | Potency [12] | Potency [13] | Potency [14]

CC1=CC[C@@H]2C[C@H]1C2(C)C
inactive: cytotoxicity increase [1] -9.84% [at 15.8 µM] | activity change, negative = cytotoxicity [2] 3.19% [at 19 µM] | viability change, negative = cytotoxic [3] 1.84% [at 19 µM] | activity change, negative = inhibition [4] 0.0628% [at 19 µM] | activity change, negative = cytotoxicity [5] -0.126% [at 19 µM] | viability change, negative = cytotoxic [15] -0.75% [at 19 µM] | viability change, negative = cytotoxic [16] -2.9% [at 19 µM] | activity change [6] 0.102% [at 18.9 µM, stronger effect = higher value] | activation [8] -1.23% [at 19 µM] | activity, negative = inhibition [9] -3.84% [at 19 µM] | activity change, negative = cytotoxicity [10] 0.221% [at 19 µM] | activity change, negative = cytotoxicity [11] 5.66% [at 19 µM] | activity change, negative = cytotoxicity [12] 4.03% [at 19 µM] | activation [13] -0.899% [at 19 µM] | cAMP activity change [14] -1.96% [at 18.9 µM, stronger effect = higher value]

CCCCCc1ccco1
active: Potency [9] 25.1 µM
inactive: Potency [1] | Potency [2] | Potency [3] | Potency [4] | Potency [5] | Potency [15] | Potency [16] | Potency [6] | Potency [8] | Potency [10] | Potency [12] | Potency [14]

Cc1ccc2c(c1)CCCN2
inactive: Potency [1] | Potency [2] | Potency [3] | Potency [5] | Potency [15] | Potency [16] | Potency [6] | Potency [7] | Potency [10] | Potency [11] | Potency [12] | Potency [13]
